Shown are actives, neighbours in structure and some others; about 6.2% of the full set was active somewhere.
HT1080-NT tox: kills 2HG-producing HT-1080-NT fibrosarcoma cells; HT-1080-NT fibrosarcoma viability, CellTiter-Glo ATP luminescence, 48 h; Potency, µM (highest dose often 46.1 µM), most hits filed as cytotoxic; hit rate 1.6% among 360,000; AID 686970;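 further: NT is the 2HG producing partner of a matched IDH1 knockdown line; nearly all actives have a fitted effect of over 55% in size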
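Toxicity toward the 2HG-producing NT line was scored as %Activity, normalised to DMSO and no-cell wells, from CellTiter-Glo luminescence after 48 hours' treatment.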
S2 tox: cell viability loss in ATXN counter-screen; S2 cells (HEK-293 line with an ATXN2-luciferase reporter) viability, CellTiter-Fluor protease fluorescence, 24 h; Potency, µM (highest dose often 56.7 µM), hits mostly cytotoxic; hit rate 0.49% among 400,000; AID 651635; further: nearly all actives have a fitted effect of over 40% in size
KB-3-1 tox: KB-3-1 parental cell cytotoxicity; KB-3-1 viability, CellTiter-Glo ATP luminescence, 72 h; Potency, µM (titrated, usually from 46.1 µM), actives largely listed as cytotoxic; hit rate 1.4% among 400,000; AID 1347075; further: nearly all actives have a fitted effect of over 60% in size
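KB-3-1 parental drug-naive adenocarcinoma cells in DMEM/10% FBS, incubated 72 h at 37 C with pin-transferred compounds across a concentration series. Viability by CellTiter-Glo luminescence; concentration-response curves fitted after normalization.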
HT1080 IDH1KD tx: toxicity to HT-1080 IDH1 knockdown cells (counter line); HT-1080 IDH1 knockdown viability, ATP luminescence, 48 h; hit rate 2% among 360,000; Potency, µM (top dose mostly 46.1 µM), usual class: cytotoxic; AID 686971
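Using the IDH1-knockdown HT-1080 line run in the same batch and compound series as the NT line, viability after 48 h at 37 °C was determined by CellTiter-Glo luminescence and expressed as % activity.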
KB-V1 MDR tox: kills drug-selected multidrug resistant KB-V1 cells. KB-V1 MDR cells viability, CellTiter-Glo, 72 h. Potency, µM (titrated, usually from 46.1 µM), actives largely listed as cytotoxic. hit rate 3.4% among 400,000; further: nearly all actives have a fitted effect of over 60% in size
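In this primary screen, KB-V1 cells overexpressing P-gp are incubated with library compounds (lowest to highest concentration) for 72 h at 37 degrees C before a luminescent ATP viability read.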
ATXN2 expr inh: reduces ATXN2 reporter expression in HEK-293 cells. HEK-293 ATXN2-luciferase reporter, luminescence, 24 h. Potency, µM (doses to about 57 µM), actives largely listed as inhibitors. hit rate 0.72% among 360,000; further: nearly all actives have a fitted effect of over 55% in size
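qHTS (up to 57 uM final) was run with 24 h compound exposure of reporter cells at 37 °C. Each well was multiplexed: SteadyGlo luminescence measured ATXN2-luciferase expression after a fluorogenic Gly-Phe-AFC viability readout (25 uM final).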
A number is an active result; i = inactive; ? = inconclusive; nt = no result shown. The call rests on the fitted dose curve; in most records, active means well fitted curve in the direction sought with a large enough effect; inconclusive means small, poorly fitted or top-dose-only effect, or another doubt; inactive means no such curve, though single readings can be large; an effect the other way counts as inactive or inconclusive.

SMILES	HT1080-NT tox	S2 tox	KB-3-1 tox	HT1080 IDH1KD tx	KB-V1 MDR tox	ATXN2 expr inh
COC(=O)C(=Cc1ccc(-c2ccsc2C(=O)OC)o1)C(=O)OC	?	i	?	21µM	i	i
O=c1ccc(-c2ccccc2)n[nH]1	i	i	i	i	?	i
O=C(N/C(=C/c1cccs1)C(=O)N1CCCCCC1)c1ccccc1	i	i	i	i	21µM	i
CN(CCO)C(=O)c1cn(C2CCCN(Cc3cc4ccccc4s3)C2)nn1 (stereo unspecified)	nt	i	nt	nt	nt	nt
CCOC(=O)N1CCN(S(=O)(=O)c2ccc(F)c(C(=O)Nc3cccc(Cl)c3C)c2)CC1	i	i	i	i	3.3µM	i
O=C(/C=C/c1ccc2c(c1)OCO2)Nc1cccnc1	?	i	8.2µM	?	i	nt
CN1C(=O)C(CC(=O)Nc2ccc(F)cc2)N(CCCc2ccccc2)C1=S (stereo unspecified)	21µM	?	?	?	?	?
CC[N+](C)(C)CCN(Cc1ccc(Cl)cc1)c1ccccn1	i	i	i	i	i	i
O=C(CN1CCC(C(=O)c2ccc(Cl)cc2)CC1)Nc1ccc2c(c1)OCCO2	?	i	?	?	9.2µM	i
S=C(NCCc1ccccn1)Nc1ccc(Cl)c(Cl)c1	i	i	i	i	23µM	i
O=c1ccc2ccccc2c2ccccc12	8.2µM	?	8.2µM	5.8µM	?	5µM
CCn1c(=O)c(C(=O)Nn2c(C)nc3ccccc3c2=O)c(O)c2ccccc21	i	i	i	i	?	i
COc1cccc(CNC(=O)c2c(OC)cc(=O)n3c2CCN(C(=O)c2csc(C)n2)CC3)c1	nt	i	nt	nt	nt	nt
CCn1cc(/C=N/NC(=O)c2cc3c(ccc4ccccc43)o2)c2ccccc21	i	i	?	i	18µM	i
CCOC(=O)c1[nH]c(C)c(C(=O)NCCc2ccccc2)c1C	nt	i	i	nt	i	i
C/C(=N\NC(=O)C1CC1)c1ccc(OC(F)F)cc1	i	nt	?	i	13µM	i
CC(C)(C)c1cc(C(c2cccnc2)N2CCN(CCO)CC2)cc(C(C)(C)C)c1O (stereo unspecified)	6.3µM	nt	i	5µM	i	?
COc1ccc(CSC2=CS(=O)(=O)c3ccccc3N2)cc1	i	i	i	i	23.1µM	i
CCCCc1cc(=O)oc2cc(C)c(CN3CCCC3)c(O)c12	?	i	i	i	18µM	i
CSc1nsc(SC)c1NC(=O)Nc1ccccn1	i	i	i	?	15µM	i
CCNC(=O)COC(=O)c1cc(C)n(-c2ccccc2)c1C	i	i	i	i	i	i
CCc1ccc(/C=C2\Oc3cc(OC(=O)N4CCOCC4)ccc3C2=O)cc1	i	i	?	i	21µM	i
Cc1cn(C)c(CC(=O)N2CCN(c3cccc(C(F)(F)F)c3)CC2)c1C(=O)O	nt	i	i	nt	i	i
COC(=O)c1sc2cccc(F)c2c1S(=O)(=O)N1CCN(c2cccc(C)c2)C(C)C1 (stereo unspecified)	nt	i	i	nt	?	i
Cc1ccc2oc(C(=O)NCC(c3ccc(Cl)cc3)N3CCOCC3)c(C)c2c1 (stereo unspecified)	nt	nt	i	nt	i	?
SMILES	HT1080-NT tox	S2 tox	KB-3-1 tox	HT1080 IDH1KD tx	KB-V1 MDR tox	ATXN2 expr inh
CSc1nnc(NC(=O)c2cc(=O)c3cc(C)c(C)cc3o2)s1	nt	i	i	nt	?	i
Cc1nc2c3ccccc3nc(SCC(=O)N3CC(C)CC(C)C3)n2n1 (stereo unspecified)	i	i	i	i	0.58µM	i
CC[C@]12CCCN3CCc4c(n(c5ccccc45)[C@@](O)(C(=O)OC)C1)[C@@H]32	i	i	i	i	i	i
O=C(NC(=S)Nc1ccc(CN2CCOCC2)cc1)c1ccc(-c2ccc(Br)cc2)o1	i	i	i	i	i	i
O=C(O)c1cc(N2C(=O)CCC2=O)ccc1Cl	i	i	i	i	i	i
CCCc1c(C(=O)N/N=C(\C)c2ccc(CC(C)C)cc2)nnn1-c1nonc1N	i	i	i	i	i	nt
CC(=O)OCC#CCSc1nnc(-c2cccc(Br)c2)o1	nt	i	i	nt	i	i
O=C(NC1CCCC1)C(c1ccc(F)cc1)N(Cc1ccccc1Cl)C(=O)CCl (stereo unspecified)	?	i	?	?	15µM	i

Assay outcomes deposited in PubChem BioAssay by National Center for Advancing Translational Sciences (NCATS).
